The campaign covered roughly 89,000 compounds. About 10 (0.01%) were called active. About 10% were inconclusive and are not listed. Cut-off read from the data, not from the text of the source: active = activity change below about -37% (passing the limit was not always enough); inconclusive = no clear call, values can overlap the other calls; tested in A549 cells. Only a sample is shown.

The text below walks through data of PubChem BioAssay AID1053133 (Broad Institute, 2014).

A short description of the test: blocks a specific stage of Vaccinia orthopoxvirus infection, primary screen, cell-based, single point (AID 1053133). The following applies: Vaccinia-infected cells, mCherry/Venus stage reporter fluorescence, stronger effect = lower value, concentration not given here; activity change (Venus): measured here: Venus reporter, other viral stage.
For `O=C(C[C@H]1C=C[C@@H](NS(=O)(=O)c2ccc(F)cc2)[C@@H](CO)O1)NC1CCC1`, the activity change (Venus) worked out at 1.04% and the activity change (mCherry) was -4.64% (inactive).
On the same counts, the results for `COc1ccc2c3c(n(C)c2c1)[C@@H](CO)NCC31CCN(CC2CC2)CC1` are -18.9% and -27.4% (inactive).
On the same counts, the results for `O=C([C@@H]1[C@@H](CO)[C@@H]2Cn3c(ccc(C4=CCCC4)c3=O)[C@H]1N2C(=O)c1ccncc1)N1CCCCC1` are 16.9% and 10.1% (inactive).
In the same order, the values of `C[C@@H]1CCCCO[C@H](CN(C)S(=O)(=O)c2cccs2)[C@H](C)CN([C@@H](C)CO)C(=O)c2cc(NC(=O)Nc3ccc4c(c3)OCO4)ccc2O1` are 8.44% and 9.35% (inactive).
As for `COCC(=O)N1CC2(CN(C(=O)c3cccnc3)C2)c2c([nH]c3cc(OC)ccc23)[C@H]1CO`, the activity change (Venus) was -0.352% and the activity change (mCherry) is 2.73% (inactive).
In the same order, the values of `Cc1ccccc1S(=O)(=O)N[C@@H]1CC[C@H](CCn2cc(-c3ccc(F)cc3)nn2)O[C@@H]1CO` are -24.8% and -28.1% (inactive).
On the same counts, the results for `CO[C@@H]1CC[C@@H]2CCOc3c(C#N)cccc3C(=O)N(C)C[C@H](C)C(=O)N(C)C[C@H]1O2` are 8.81% and 14.4% (inactive).
In the same order, the values of `C[C@@H]1CN([C@@H](C)CO)C(=O)c2cc(NC(=O)Cc3ccccc3)ccc2O[C@@H](C)CCCCO[C@H]1CN(C)C(=O)Nc1cccc2ccccc12` are 18.5% and 21.9% (inactive).
On to `CN(C)CCCNC(=O)C[C@H]1CC[C@H]2[C@@H](COC[C@H](O)CN2CC2CCCCC2)O1`, for which the activity change (Venus) was 5.87% and the activity change (mCherry) was 3.25% (inactive).
As to `C[C@@H]1CCCCO[C@@H](CN(C)Cc2ccc3c(c2)OCO3)[C@H](C)CN([C@@H](C)CO)C(=O)c2cc(NS(C)(=O)=O)ccc2O1`, the activity change (Venus) was found to be 5.91% and the activity change (mCherry) is -0.705% (inactive).
`COc1ccc2c3c(n(C)c2c1)[C@H](CO)N(CC1CCOCC1)CC31CCN(C(C)=O)CC1`: the activity change (Venus) was 11% and the activity change (mCherry) is 17.4% (inactive).
In the same order, the values of `CN(C)CC(=O)Nc1ccc2c(c1)[C@@H]1C[C@H](CC(=O)NCc3ccc(Cl)cc3)O[C@@H](CO)[C@@H]1O2` are 5.77% and -4.73% (inactive).
On the same counts, the results for `COc1ccc2c3c([nH]c2c1)[C@@H](CO)N(C(=O)c1ccc(F)cc1)CC31CCN(C(=O)Nc2ccc(F)cc2)CC1` are -2.47% and 1.1% (inactive).
In the same order, the values of `C[C@H](CO)N1C[C@H](C)[C@H](CN(C)Cc2cccc(F)c2)Oc2ncc(C#CCN(C)C)cc2C1=O` are -6.38% and -10.3% (inactive).
On to `COc1ccc(S(=O)(=O)N[C@@H]2CC[C@@H](CC(=O)NCCc3ccccc3)O[C@@H]2CO)cc1`, for which the activity change (Venus) is -2.59% and the activity change (mCherry) was 3.47% (inactive).
Take `O=C(NCC[C@@H]1CC[C@@H](NS(=O)(=O)c2ccc(Cl)cc2)[C@@H](CO)O1)c1ccccc1F`: the activity change (Venus) is -4.89% and the activity change (mCherry) was -8.02% (inactive).
On the same counts, the results for `COc1ccc(S(=O)(=O)Nc2ccc3c(c2)C(=O)N([C@@H](C)CO)C[C@H](C)[C@@H](CN(C)C(=O)c2ccccc2)OCCCC[C@H](C)O3)cc1` are -18.1% and -21.6% (inactive).
As to `CC(C)NC(=O)N1Cc2cc(C(=O)NCC(F)(F)F)nc(-c3cccc(-c4cc5ccccc5o4)c3)c2[C@@H]1CCO`, the activity change (Venus) was -13.3% and the activity change (mCherry) is -16.3% (inactive).
Turning to `C[C@@H]1CN([C@@H](C)CO)C(=O)Cc2cc(NS(=O)(=O)c3cccs3)ccc2O[C@H]1CN(C)S(=O)(=O)c1ccc(F)cc1`, the activity change (Venus) was 4.55% and the activity change (mCherry) was -5.12% (inactive).
In the same order, the values of `CO[C@@H]1CN(C)C(=O)c2cc(NC(=O)C3CC3)ccc2OC[C@H](C)N(C(=O)CN(C)C)C[C@H]1C` are -3.17% and -2.47% (inactive).
On the same counts, the results for `O=C(C[C@@H]1CC[C@H](NC(=O)Nc2ccc3c(c2)OCO3)[C@H](CO)O1)NCc1ccccc1` are 14.1% and 19.4% (inactive).
Turning to `C=CCOC(=O)C1=C[C@@H](c2ccccc2)C[C@@H](OCc2ccc(CO)cc2)O1`, the activity change (Venus) was -3.63% and the activity change (mCherry) is 2.64% (inactive).
In the same order, the values of `O=C(C1CCCC1)N1CC(=O)N2[C@@H](CO)[C@@H](c3ccc(-c4cccnc4)cc3)[C@@H]2C1` are -4.04% and -5.69% (inactive).
Turning to `Cc1ccccc1-c1cnc2c(c1)C(=O)N([C@H](C)CO)C[C@@H](C)[C@H](CN(C)C(=O)c1cccnc1)O2`, the activity change (Venus) is -1.16% and the activity change (mCherry) is -1.67% (inactive).
With `CN(C)C(=O)c1ccc(-c2ccc(C3[C@H]4CNC[C@@H]3N4C(=O)Nc3cc(F)ccc3F)cc2)cc1` (some centres undefined), the activity change (Venus) turned out to be 3.11% and the activity change (mCherry) was 14.7% (inactive).
In the case of `O=C(C1CCCCC1)N1CC2(C1)[C@H](c1ccccc1)[C@@H](CO)N2CCC(F)(F)F`, the activity change (Venus) is -3.18% and the activity change (mCherry) is -9.06% (inactive).
On the same counts, the results for `CC(=O)Nc1ccc2c(c1)C(=O)N(C)[C@H]1CC[C@@H](CC(=O)NCC3CC3)O[C@H]1CO2` are 11.1% and 7.92% (inactive).
Take `CCC(=O)N(C)C[C@@H]1Oc2ncc(/C=C/c3ccccc3)cc2C(=O)N([C@@H](C)CO)C[C@H]1C`: the activity change (Venus) is 1.22% and the activity change (mCherry) is 12.1% (inactive).
On the same counts, the results for `O=C(O)C[C@H]1C=C[C@@H](NC(=O)Nc2cc(F)ccc2F)[C@@H](CO)O1` are 9.94% and 8.15% (inactive).
`COCC(=O)N(C)C[C@H]1Oc2cc(C#C[C@@H](C)O)ccc2S(=O)(=O)N([C@@H](C)CO)C[C@@H]1C`: the activity change (Venus) is -7.76% and the activity change (mCherry) is 2.13% (inactive).
On the same counts, the results for `CCC(=O)N(C)C[C@@H]1Oc2cc(-c3ccc(C#N)cc3)ccc2S(=O)(=O)N([C@@H](C)CO)C[C@@H]1C` are 0.0371% and -1.36% (inactive).
As to `COc1ccc2c3c(n(C)c2c1)[C@@H](CO)N(S(C)(=O)=O)CC31CCN(C(=O)C2CCC2)CC1`, the activity change (Venus) was -12.1% and the activity change (mCherry) was -2.22% (inactive).
In the same order, the values of `CC(C)C#Cc1cnc2c(c1)C(=O)N([C@H](C)CO)C[C@H](C)[C@@H](CN(C)C(=O)Nc1cc(F)ccc1F)O2` are -6.46% and -3.74% (inactive).
Regarding `COc1ccccc1NC(=O)N1C[C@@H](O)COC[C@H]2O[C@@H](CC(=O)NCc3ccccc3)CC[C@@H]21`, the activity change (Venus) is -3.27% and the activity change (mCherry) is -5.93% (inactive).
On the same counts, the results for `Cc1cccc(-c2ccc([C@@H]3[C@H]4CN(C(=O)c5ccccc5)CC(=O)N4[C@H]3CO)cc2)c1` are -26.3% and -24.1% (inactive).
On the same counts, the results for `CCCN1C[C@H](C)[C@@H](OC)CN(C)C(=O)c2ccc(NC(=O)C3CCOCC3)cc2OC[C@@H]1C` are 5.44% and 13.4% (inactive).
On the same counts, the results for `C[C@H]1CN([C@@H](C)CO)C(=O)CCCn2nncc2CO[C@@H]1CN(C)C(=O)Nc1ccc(N2CCN(C)CC2)cc1` are 3.05% and 3.06% (inactive).
